From ChEMBL document CHEMBL1961873, “Compounds: GSK PKIS; Assays: Nanosyn kinase panel” (2012) come the findings set out here.

Assay [1] has as its target Rho-associated protein kinase 1 (Homo sapiens) (UniProt Q13464). The following applies: at 1 µM.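 Further: reported values are mean percent inhibition of ROCK1.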
Assay [2] has as its target Rho-associated protein kinase 2 (Homo sapiens) (UniProt O75116). The following applies: at 0.1 µM.
For assay [3] the target is unchanged. The following applies: at 1 µM.
The target of assay [4] is Ribosomal protein S6 kinase alpha-1 (Homo sapiens) (UniProt Q15418). The following applies: at 0.1 µM.
Assay [5] shares this target. The following applies: at 1 µM.
Assay [6] addresses Ribosomal protein S6 kinase alpha-3 (Homo sapiens) (UniProt P51812). The following applies: at 0.1 µM.
Assay [7] shares this target. The following applies: at 1 µM.
Assay [8] has as its target Ribosomal protein S6 kinase alpha-2 (Homo sapiens) (UniProt Q15349). The following applies: at 0.1 µM.
Assay [9] has the same target. The following applies: at 1 µM.
For assay [10], the target named is Ribosomal protein S6 kinase alpha-6 (Homo sapiens) (UniProt Q9UK32). The following applies: at 0.1 µM.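 Further: reported value is the mean inhibition of RSK4, from the GSK PKIS kinase inhibitor screen.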
Chain of Ribosomal protein S6 kinase alpha-6 (Homo sapiens) (Q9UK32 whole entry): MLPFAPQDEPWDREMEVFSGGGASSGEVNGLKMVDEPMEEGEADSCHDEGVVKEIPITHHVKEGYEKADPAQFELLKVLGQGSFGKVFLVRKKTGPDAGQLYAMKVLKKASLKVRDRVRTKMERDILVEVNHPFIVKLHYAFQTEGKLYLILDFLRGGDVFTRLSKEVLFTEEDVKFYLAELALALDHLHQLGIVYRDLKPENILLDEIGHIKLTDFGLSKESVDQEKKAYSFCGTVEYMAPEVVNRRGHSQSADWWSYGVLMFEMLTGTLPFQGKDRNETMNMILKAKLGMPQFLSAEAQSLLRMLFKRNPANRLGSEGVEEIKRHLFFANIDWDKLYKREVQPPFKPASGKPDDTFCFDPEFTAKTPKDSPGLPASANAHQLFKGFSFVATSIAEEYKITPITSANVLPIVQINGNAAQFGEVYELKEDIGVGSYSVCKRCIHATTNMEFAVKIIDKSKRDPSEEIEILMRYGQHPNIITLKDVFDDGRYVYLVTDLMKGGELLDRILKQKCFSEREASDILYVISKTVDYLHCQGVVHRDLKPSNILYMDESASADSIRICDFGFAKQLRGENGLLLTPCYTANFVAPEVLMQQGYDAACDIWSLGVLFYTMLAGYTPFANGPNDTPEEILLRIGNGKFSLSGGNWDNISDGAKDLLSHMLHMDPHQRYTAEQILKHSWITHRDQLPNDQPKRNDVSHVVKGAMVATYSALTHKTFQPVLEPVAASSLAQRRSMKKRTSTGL

A word on the inhibition: it is the change of the read-out against control, counted positive when it falls.

Molecules are shown by their SMILES.

Chain of Ribosomal protein S6 kinase alpha-2 (Homo sapiens) (Q15349 whole entry): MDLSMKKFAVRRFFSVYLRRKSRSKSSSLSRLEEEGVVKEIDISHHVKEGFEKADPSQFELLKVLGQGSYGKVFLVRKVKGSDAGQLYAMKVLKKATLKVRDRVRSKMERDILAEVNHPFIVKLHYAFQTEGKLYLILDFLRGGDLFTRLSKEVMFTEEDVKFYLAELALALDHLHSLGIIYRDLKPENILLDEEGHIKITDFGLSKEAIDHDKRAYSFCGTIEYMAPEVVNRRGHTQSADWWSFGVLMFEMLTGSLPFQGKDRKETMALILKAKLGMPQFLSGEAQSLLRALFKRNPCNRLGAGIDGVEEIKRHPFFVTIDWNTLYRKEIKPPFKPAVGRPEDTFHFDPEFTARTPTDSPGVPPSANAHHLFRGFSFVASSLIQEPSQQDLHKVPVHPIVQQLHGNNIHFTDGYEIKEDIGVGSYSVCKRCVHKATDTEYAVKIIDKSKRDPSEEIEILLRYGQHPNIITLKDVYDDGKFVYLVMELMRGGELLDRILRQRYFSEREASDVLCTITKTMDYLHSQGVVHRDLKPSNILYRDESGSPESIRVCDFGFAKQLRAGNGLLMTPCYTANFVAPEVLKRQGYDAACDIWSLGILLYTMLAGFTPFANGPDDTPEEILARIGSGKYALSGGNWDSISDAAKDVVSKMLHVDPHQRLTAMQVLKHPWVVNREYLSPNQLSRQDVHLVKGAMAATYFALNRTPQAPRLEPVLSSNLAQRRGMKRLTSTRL
Chain of Rho-associated protein kinase 2 (Homo sapiens) (O75116 whole entry, looked up): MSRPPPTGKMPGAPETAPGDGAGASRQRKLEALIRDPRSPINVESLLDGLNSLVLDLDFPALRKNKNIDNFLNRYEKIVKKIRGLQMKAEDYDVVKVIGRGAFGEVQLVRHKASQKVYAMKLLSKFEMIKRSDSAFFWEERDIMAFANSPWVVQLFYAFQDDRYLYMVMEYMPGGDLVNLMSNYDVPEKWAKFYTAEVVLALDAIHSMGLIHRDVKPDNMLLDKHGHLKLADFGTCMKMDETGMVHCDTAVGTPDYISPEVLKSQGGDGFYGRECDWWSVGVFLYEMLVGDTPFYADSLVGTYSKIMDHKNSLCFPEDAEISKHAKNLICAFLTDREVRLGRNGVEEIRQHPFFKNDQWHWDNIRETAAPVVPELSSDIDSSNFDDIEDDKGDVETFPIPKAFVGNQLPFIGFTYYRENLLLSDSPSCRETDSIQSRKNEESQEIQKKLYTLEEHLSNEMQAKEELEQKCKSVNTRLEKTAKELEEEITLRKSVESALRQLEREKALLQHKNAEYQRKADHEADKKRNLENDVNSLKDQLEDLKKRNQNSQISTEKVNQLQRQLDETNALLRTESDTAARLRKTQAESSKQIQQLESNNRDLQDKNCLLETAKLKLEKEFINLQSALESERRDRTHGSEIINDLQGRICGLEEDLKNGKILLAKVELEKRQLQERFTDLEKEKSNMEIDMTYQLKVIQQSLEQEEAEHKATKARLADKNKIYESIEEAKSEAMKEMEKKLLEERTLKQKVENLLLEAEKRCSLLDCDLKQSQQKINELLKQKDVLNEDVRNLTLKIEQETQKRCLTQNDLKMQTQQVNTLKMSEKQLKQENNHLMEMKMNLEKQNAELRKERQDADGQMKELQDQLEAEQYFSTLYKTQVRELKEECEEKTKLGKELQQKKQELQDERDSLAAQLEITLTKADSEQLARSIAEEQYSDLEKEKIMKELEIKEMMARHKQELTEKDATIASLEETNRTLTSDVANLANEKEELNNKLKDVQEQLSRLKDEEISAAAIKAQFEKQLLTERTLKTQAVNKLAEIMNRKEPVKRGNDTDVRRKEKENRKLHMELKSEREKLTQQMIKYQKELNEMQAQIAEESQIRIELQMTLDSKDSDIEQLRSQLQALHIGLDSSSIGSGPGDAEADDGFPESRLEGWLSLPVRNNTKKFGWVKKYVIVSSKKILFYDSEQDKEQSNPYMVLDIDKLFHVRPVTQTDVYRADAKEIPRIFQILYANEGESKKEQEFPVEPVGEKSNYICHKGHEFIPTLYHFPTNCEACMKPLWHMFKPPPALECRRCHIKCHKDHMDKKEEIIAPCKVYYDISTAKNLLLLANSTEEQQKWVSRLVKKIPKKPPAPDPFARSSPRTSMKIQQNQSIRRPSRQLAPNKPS
Chain of Ribosomal protein S6 kinase alpha-3 (Homo sapiens) (P51812 whole entry): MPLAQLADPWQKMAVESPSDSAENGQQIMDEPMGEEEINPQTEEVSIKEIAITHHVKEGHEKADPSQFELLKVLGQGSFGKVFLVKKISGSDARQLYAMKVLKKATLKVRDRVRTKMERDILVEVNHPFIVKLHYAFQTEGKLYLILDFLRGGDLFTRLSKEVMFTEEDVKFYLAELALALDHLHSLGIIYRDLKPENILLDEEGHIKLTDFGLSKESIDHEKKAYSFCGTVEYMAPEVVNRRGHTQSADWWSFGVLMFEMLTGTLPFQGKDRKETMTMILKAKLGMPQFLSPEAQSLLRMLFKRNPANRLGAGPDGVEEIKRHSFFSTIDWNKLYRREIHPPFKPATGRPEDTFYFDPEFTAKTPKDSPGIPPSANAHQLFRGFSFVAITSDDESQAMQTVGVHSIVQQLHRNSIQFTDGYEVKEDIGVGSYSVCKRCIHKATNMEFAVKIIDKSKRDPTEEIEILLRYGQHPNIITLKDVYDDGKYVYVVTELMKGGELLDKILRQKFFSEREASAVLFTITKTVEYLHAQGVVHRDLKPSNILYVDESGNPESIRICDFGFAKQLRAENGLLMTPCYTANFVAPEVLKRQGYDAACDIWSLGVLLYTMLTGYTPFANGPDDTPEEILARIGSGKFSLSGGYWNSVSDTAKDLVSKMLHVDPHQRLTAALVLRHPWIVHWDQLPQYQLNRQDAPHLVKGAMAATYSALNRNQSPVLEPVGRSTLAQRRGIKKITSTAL
Chain of Rho-associated protein kinase 1 (Homo sapiens) (Q13464 2-1354 limits assumed): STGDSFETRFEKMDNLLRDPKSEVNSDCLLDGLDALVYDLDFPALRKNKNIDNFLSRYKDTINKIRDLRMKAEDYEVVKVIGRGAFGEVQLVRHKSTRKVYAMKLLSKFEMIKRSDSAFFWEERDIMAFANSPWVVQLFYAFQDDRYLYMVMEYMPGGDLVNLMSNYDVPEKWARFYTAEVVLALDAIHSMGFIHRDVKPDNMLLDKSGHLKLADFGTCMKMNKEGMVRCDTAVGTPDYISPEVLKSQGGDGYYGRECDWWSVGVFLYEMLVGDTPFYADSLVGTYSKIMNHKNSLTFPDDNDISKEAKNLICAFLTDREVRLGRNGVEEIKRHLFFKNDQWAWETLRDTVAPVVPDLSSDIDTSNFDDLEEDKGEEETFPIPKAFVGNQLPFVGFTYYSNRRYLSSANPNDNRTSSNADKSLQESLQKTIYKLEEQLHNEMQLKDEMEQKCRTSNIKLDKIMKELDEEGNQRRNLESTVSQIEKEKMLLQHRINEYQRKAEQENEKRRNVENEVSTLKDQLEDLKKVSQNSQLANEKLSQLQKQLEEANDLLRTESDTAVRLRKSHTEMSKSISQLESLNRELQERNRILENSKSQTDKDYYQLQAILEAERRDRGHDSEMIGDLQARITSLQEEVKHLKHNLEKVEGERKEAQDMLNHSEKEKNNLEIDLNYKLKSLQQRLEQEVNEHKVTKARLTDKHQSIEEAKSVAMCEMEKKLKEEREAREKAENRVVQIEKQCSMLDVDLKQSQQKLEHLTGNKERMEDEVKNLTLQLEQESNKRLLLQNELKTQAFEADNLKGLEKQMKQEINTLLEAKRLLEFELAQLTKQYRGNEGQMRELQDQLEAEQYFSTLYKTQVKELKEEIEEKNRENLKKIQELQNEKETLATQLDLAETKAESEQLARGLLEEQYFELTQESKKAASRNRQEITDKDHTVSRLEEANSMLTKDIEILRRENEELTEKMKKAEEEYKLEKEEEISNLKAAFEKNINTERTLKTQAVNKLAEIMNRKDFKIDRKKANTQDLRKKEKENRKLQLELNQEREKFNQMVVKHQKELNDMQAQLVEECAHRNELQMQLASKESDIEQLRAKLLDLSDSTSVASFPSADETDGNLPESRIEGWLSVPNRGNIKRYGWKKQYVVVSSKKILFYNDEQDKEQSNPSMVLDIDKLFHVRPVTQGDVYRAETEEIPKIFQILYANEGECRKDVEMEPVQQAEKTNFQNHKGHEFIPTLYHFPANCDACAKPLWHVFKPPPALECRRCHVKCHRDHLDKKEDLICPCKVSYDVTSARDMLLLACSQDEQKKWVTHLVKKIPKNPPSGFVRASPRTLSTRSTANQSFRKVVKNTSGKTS

As to `COc1ccc(CNC(=O)c2ccc(-c3cc(-c4nnc(C)o4)ccc3C)cc2)cc1`, the inhibition was determined as 2.35% in [1]; 4.11% in [2]; 9.48% in assay [3]; 3.72% in assay [4]; 8.08% in assay [5]; 2.12% in assay [6]. Moreover, the inhibition is 5.75% in assay [7], 0.39% in assay [8], 0.4% in assay [9] and 0.98% in [10].
Regarding `Cc1cccc2c1NC(=O)/C2=N\Nc1ccc(S(N)(=O)=O)cc1`, the inhibition was 2.1% in [1]; 3.93% in assay [2]; 1.59% in assay [3]; 1.09% in [4]; 1.6% in assay [5]; 0.33% in assay [6]. In addition, the inhibition in assay [7] stood at 1.26%; in [8], 1.69%; in [9], 2.49%; in assay [10], 1.43%.
In the case of `Nc1nc(-c2ccc(F)cc2)c(-c2ccc3ncccc3n2)s1`, the inhibition in assay [1] turned out to be 2.11%; in assay [2], 4.08%; in assay [3], 5.66%; in assay [4], 3.54%; in [5] it was 7.04%; in [6], 1.7%. Besides, the inhibition in assay [7] came out at 3.18%; in assay [8] it was 1.93%; in assay [9], 3.03%; in [10], 1.18%.
For `CCn1cc(-c2ccnc3[nH]ccc23)c(-c2cccc(NC(=O)Nc3ccc(OCc4ccccc4)cc3)c2)n1`, the inhibition was -1.44% in [1]; 1.34% in assay [2]; 15.9% in assay [3]; -1.5% in [4]; 1.29% in assay [5]; 1.34% in assay [6]. Moreover, the inhibition in assay [7] is 1.78%; in [8], -0.02%; in assay [9], 0.38%; in assay [10], -1.3%.
In the case of `NC(=O)c1sc(-n2cnc3ccc(C(F)(F)F)cc32)cc1OCc1ccccc1Br`, the inhibition in assay [1] came out at 3.95%; in assay [2] it was 2.8%; in [3] it was 4.98%; in assay [4], 2.63%; in assay [5], 4.25%; in [6] it was 0.56%. The inhibition amounted to 2.48% in [7], 0.97% in assay [8], 3.47% in assay [9] and 0.36% in assay [10].
Turning to `CC(=O)Nc1cccc(C#Cc2cncnc2Nc2ccc(OCc3cccc(F)c3)c(Cl)c2)c1`, the inhibition in [1] is 0.67%; in assay [2], 0.44%; in assay [3], 0.1%; in assay [4], 0.12%; in assay [5], -1.94%; in assay [6], 0.9%. The inhibition in assay [7] is -0.35%; in assay [8], 1.46%; in assay [9], 0.33%; in assay [10], 0.92%.
For `CN1CCC(n2cnc(-c3ccc(F)cc3)c2-c2ccnc(Nc3ccccc3)n2)CC1`, the inhibition in assay [1] amounted to 0.32%; in [2], 0.82%; in assay [3], 3.27%; in [4], 1.76%; in assay [5] it was 4.83%; in assay [6], 1.15%. Also, the inhibition is 3.9% in assay [7], 2.93% in assay [8], 2.91% in [9] and 3.17% in assay [10].
`COC(=O)Nc1nc2ccc(S(=O)(=O)c3ccc(NC(=O)Nc4cc(C(F)(F)F)ccc4F)cc3)cc2[nH]1`: the inhibition in assay [1] is 2.05%; in [2] it was 1.37%; in [3] it was -0.72%; in assay [4], 1.38%; in [5], 0.31%; in assay [6], 0.77%. In addition, the inhibition in [7] turned out to be 0.41%; in assay [8] it was 1.99%; in assay [9], 2.47%; in assay [10], 0.08%.
On to `NS(=O)(=O)c1ccc(N/N=C2\C(=O)Nc3ccc4ncccc4c32)cc1`, for which the inhibition came out at 38.4% in [1]; 15.9% in assay [2]; 60.3% in assay [3]; 6.2% in assay [4]; 30.6% in assay [5]; 7.41% in [6]. Further, the inhibition amounted to 39.4% in assay [7], 15.9% in assay [8], 61.7% in assay [9] and 13% in assay [10].
Turning to `COc1ccc2c(-c3ccnc(Nc4cccc(OC(F)(F)F)c4)n3)cnn2n1`, the inhibition in assay [1] turned out to be 2.92%; in assay [2], 3.74%; in assay [3], 8.15%; in [4] it was 2.26%; in assay [5], 3.67%; in assay [6], 1.3%. For the same molecule, the inhibition was 1.1% in [7], 1.43% in assay [8], 2.43% in assay [9] and 1.53% in assay [10].
Turning to `COc1cc2ncn(-c3cc(OCc4ccccc4C(F)(F)F)c(C(=O)N(C)C)s3)c2cc1OC`, the inhibition in assay [1] is 0.34%; in assay [2], -0.35%; in assay [3] it was 1.56%; in [4], -0.72%; in assay [5], 0.84%; in assay [6], -0.53%. The inhibition in [7] was 0.59%; in assay [8], -0.15%; in [9], 1.29%; in [10] it was -0.29%.
`Clc1ccc(-c2nn3ncccc3c2-c2ccnc(Nc3ccccc3)n2)cc1`: the inhibition in assay [1] was found to be 4.03%; in assay [2], 2.19%; in [3], 3.84%; in assay [4], 1.56%; in [5], 2.48%; in assay [6], 0.47%. The inhibition came out at 1.89% in [7], 0.49% in assay [8], 1.37% in [9] and 0.64% in assay [10].
Take `O=C(O[C@H]1CN[C@H](C#Cc2cc3ncnc(Nc4ccc(Cc5ccccc5)cc4)c3s2)C1)N1CCOCC1`: the inhibition in assay [1] worked out at 1.88%; in assay [2], 1.88%; in assay [3] it was 2.51%; in [4], 1.51%; in assay [5], 1.3%; in assay [6], 1.48%. Further, the inhibition in [7] was 1.79%; in assay [8], 2.02%; in assay [9], 3%; in assay [10], 1.78%.
On to `CNC(=O)c1cc(-c2ccc(F)cc2)cc(-c2ccc(S(=O)(=O)N3CCCC3)cc2)c1N`, for which the inhibition was 1.95% in assay [1]; 1.69% in assay [2]; 2.18% in [3]; 0.9% in assay [4]; 1.77% in assay [5]; 1.31% in assay [6]. Moreover, the inhibition came out at 1.69% in assay [7], 2.73% in [8], 2.91% in [9] and 0.1% in assay [10].
With `CS(=O)(=O)CCNCc1ccc(-c2ccc3ncnc(Nc4ccc(OCc5ccccc5)c(C(F)(F)F)c4)c3c2)o1`, the inhibition in assay [1] was 2.14%; in assay [2] it was 2.7%; in assay [3], 2.3%; in [4] it was 0.89%; in [5], 1.86%; in assay [6], 1.54%. In addition, the inhibition in assay [7] was found to be 1.72%; in assay [8], 2.31%; in assay [9], 2.74%; in assay [10], 0.89%.
Consider `COc1cccc(-n2ncc3c(N/N=C/c4ccc(F)cc4)ncnc32)c1`, for which the inhibition in assay [1] is 1.49%; in [2], 4.65%; in [3], 6.14%; in assay [4], 2.21%; in assay [5], 4.62%; in assay [6], 1.27%. The inhibition in assay [7] came to 2.74%; in [8] it was 0.94%; in assay [9] it was 3.3%; in assay [10] it was 1.4%.
Take `CN1CCC(n2cnc(-c3ccc(F)cc3)c2-c2ccnc(N)n2)CC1`: the inhibition is 1.34% in assay [1]; 0.69% in assay [2]; 5.69% in assay [3]; 1.08% in assay [4]; 4.9% in [5]; -0.12% in [6]. Further, the inhibition in assay [7] came out at 2.82%; in assay [8], 1.52%; in [9], 4.57%; in assay [10], 1.08%.
Consider `CCn1c(-c2nonc2N)nc2ccccc21`, for which the inhibition was 36.6% in assay [1]; 9.34% in assay [2]; 42.6% in assay [3]; 18% in [4]; 58.3% in assay [5]; 7.22% in [6]. Moreover, the inhibition in assay [7] amounted to 36.2%; in assay [8] it was 19.1%; in [9] it was 68.5%; in assay [10] it was 1.71%.
Take `CNC(=O)c1cccc(C#Cc2cncnc2Nc2ccc(OCc3cccc(F)c3)c(Cl)c2)c1`: the inhibition in [1] was -0.1%; in assay [2] it was 0.98%; in assay [3] it was 4.37%; in assay [4], 1.04%; in [5] it was 1.83%; in assay [6], -0.84%. Moreover, the inhibition is 0.62% in [7], -0.63% in assay [8], 0.72% in assay [9] and -0.53% in assay [10].
